# According to PubChem BioAssay (NCATS):
# Inconclusive results are not listed. Entries that show only a call come without a potency. Values without a mark were called inactive. Activity calls are given as the source filed them. Calls come from the whole dose curve; as a rule, active = well fitted inhibition curve with a large enough effect; inconclusive = small, poorly fitted or top-dose-only effect; inactive = flat fitted curve, though single readings scatter.
# Columns and labels:
# [1] = qHTS profiling for inhibitors of Plasmodium falciparum proliferation (AID 504749); note: nearly all actives have a fitted effect of over 60% in size; settings: P. falciparum in erythrocytes, SYBR Green DNA, 72 h
# Method in brief: (§1)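 Infected RBCs, 0.3% parasitemia/2.5% Hct final; cpd 72 h, 37 C, 5% CO2; lysis buffer with saponin/triton/SYBR Green I, o/n RT dark; FI 485/535; norm. to artemisinin (0.29 uM) and DMSO.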
# 3D7 = assay: as above; settings: P. falciparum in erythrocytes, SYBR Green DNA, 72 h; series mostly up to 28.7 µM
# Method in brief: as §1
# 7G8 = assay: as above; settings: P. falciparum in erythrocytes, SYBR Green DNA, 72 h; series mostly up to 28.7 µM
# Method in brief: as §1
# AA1029 = assay: as above; settings: P. falciparum in erythrocytes, SYBR Green DNA, 72 h; series mostly up to 28.7 µM
# Method in brief: as §1
# AS120 = assay: as above; settings: P. falciparum in erythrocytes, SYBR Green DNA, 72 h; series mostly up to 28.7 µM
# Method in brief: as §1
# ATS189 = assay: as above; settings: P. falciparum in erythrocytes, SYBR Green DNA, 72 h; series mostly up to 28.7 µM
# Method in brief: as §1
# ATS95 = assay: as above; settings: P. falciparum in erythrocytes, SYBR Green DNA, 72 h; series mostly up to 28.7 µM
# Method in brief: as §1
# C2A = assay: as above; settings: P. falciparum in erythrocytes, SYBR Green DNA, 72 h; series mostly up to 28.7 µM
# Method in brief: as §1
# CP185 = assay: as above; settings: P. falciparum in erythrocytes, SYBR Green DNA, 72 h; series mostly up to 28.7 µM
# Method in brief: as §1
# CP191 = assay: as above; settings: P. falciparum in erythrocytes, SYBR Green DNA, 72 h; series mostly up to 28.7 µM
# Method in brief: as §1
# CP192 = assay: as above; settings: P. falciparum in erythrocytes, SYBR Green DNA, 72 h; series mostly up to 28.7 µM
# Method in brief: as §1
# CP194 = assay: as above; settings: P. falciparum in erythrocytes, SYBR Green DNA, 72 h; series mostly up to 28.7 µM
# Method in brief: as §1
# CP201 = assay: as above; settings: P. falciparum in erythrocytes, SYBR Green DNA, 72 h; series mostly up to 28.7 µM
# Method in brief: as §1
# CP211 = assay: as above; settings: P. falciparum in erythrocytes, SYBR Green DNA, 72 h; series mostly up to 28.7 µM
# Method in brief: as §1
# CP215 = assay: as above; settings: P. falciparum in erythrocytes, SYBR Green DNA, 72 h; series mostly up to 28.7 µM
# Method in brief: as §1
# CP217 = assay: as above; settings: P. falciparum in erythrocytes, SYBR Green DNA, 72 h; series mostly up to 28.7 µM
# Method in brief: as §1
# CP237 = assay: as above; settings: P. falciparum in erythrocytes, SYBR Green DNA, 72 h; series mostly up to 28.7 µM
# Method in brief: as §1
# CP238 = assay: as above; settings: P. falciparum in erythrocytes, SYBR Green DNA, 72 h; series mostly up to 28.7 µM
# Method in brief: as §1
# CP247 = assay: as above; settings: P. falciparum in erythrocytes, SYBR Green DNA, 72 h; series mostly up to 28.7 µM
# Method in brief: as §1
# CP203 = assay: as above; settings: P. falciparum in erythrocytes, SYBR Green DNA, 72 h; series mostly up to 28.7 µM
# Method in brief: as §1
# [2] = at 28.7 µM (top of the series), parasite line A
# [3] = at 28.7 µM (top of the series), parasite line B
# Potency is the fitted concentration of half-maximal effect.
smiles,measurement,setting,value
COC(=O)C1=C(C)NC(C)=C(C(=O)OC(C)(C)CN(C)CCC(c2ccccc2)c2ccccc2)C1c1cccc([N+](=O)[O-])c1 (stereo not drawn),Potency,[1]; parasite line A,2 µM (active)
same,Potency,[1]; parasite line B,2 µM (active)
same,Potency,3D7,2.51 µM (active)
same,Potency,7G8,2 µM (active)
same,Potency,AA1029,2.51 µM (active)
same,Potency,AS120,2 µM (active)
same,Potency,ATS189,2 µM (active)
same,Potency,ATS95,3.55 µM (active)
same,Potency,C2A,4.47 µM (active)
same,Potency,CP185,5.01 µM (active)
same,Potency,CP191,3.16 µM (active)
same,Potency,CP192,9.53 µM (active)
same,Potency,CP194,3.79 µM (active)
same,Potency,CP201,6.01 µM (active)
same,Potency,CP211,4.78 µM (active)
same,Potency,CP215,4.78 µM (active)
same,Potency,CP217,3.16 µM (active)
same,Potency,CP237,2.51 µM (active)
same,Potency,CP238,3.98 µM (active)
same,Potency,CP247,3.16 µM (active)
O=C(O)CCCCCCCC(=O)O,"activity, negative = inhibition",[1]; [2],9.73%
same,"activity, negative = inhibition",[1]; [3],11.2%
same,Potency,3D7,inactive
same,Potency,7G8,inactive
same,Potency,AA1029,inactive
same,Potency,AS120,inactive
same,Potency,ATS189,inactive
same,Potency,ATS95,inactive
same,Potency,C2A,inactive
same,Potency,CP185,inactive
same,Potency,CP191,inactive
same,Potency,CP192,inactive
same,Potency,CP194,inactive
same,Potency,CP201,inactive
same,Potency,CP211,inactive
same,Potency,CP215,inactive
same,Potency,CP217,inactive
same,Potency,CP237,inactive
same,Potency,CP238,inactive
same,Potency,CP247,inactive
CN(C(=O)CCCOc1ccc2[nH]c(=O)ccc2c1)C1CCCCC1,"activity, negative = inhibition",[1]; [2],-9.28%
same,"activity, negative = inhibition",[1]; [3],16%
same,Potency,3D7,inactive
same,Potency,7G8,11.2 µM (active)
same,Potency,AA1029,inactive
same,Potency,AS120,inactive
same,Potency,ATS189,inactive
same,Potency,ATS95,inactive
same,Potency,CP185,inactive
same,Potency,CP191,inactive
same,Potency,CP192,inactive
same,Potency,CP201,inactive
same,Potency,CP211,inactive
same,Potency,CP215,inactive
same,Potency,CP217,inactive
same,Potency,CP237,inactive
same,Potency,CP238,inactive
OCCN1CCN(CC/C=C2/c3ccccc3Sc3ccc(C(F)(F)F)cc32)CC1,Potency,[1]; parasite line A,8.91 µM (active)
same,Potency,[1]; parasite line B,11.2 µM (active)
same,Potency,3D7,12.6 µM (active)
same,Potency,7G8,3.16 µM (active)
same,Potency,AA1029,8.91 µM (active)
same,Potency,AS120,11.2 µM (active)
same,Potency,ATS189,7.94 µM (active)
same,Potency,CP191,5.01 µM (active)
same,Potency,CP192,9.53 µM (active)
same,Potency,CP194,7.57 µM (active)
same,Potency,CP201,10.7 µM (active)
same,Potency,CP203,9.53 µM (active)
same,Potency,CP211,5.36 µM (active)
same,Potency,CP215,12 µM (active)
same,Potency,CP237,10 µM (active)
same,Potency,CP247,8.91 µM (active)
OC(CCN1CCCCC1)(c1ccccc1)C1CCCCC1 (stereo not drawn),"activity, negative = inhibition",[1]; [2],-22%
same,"activity, negative = inhibition",[1]; [3],-4.19%
same,Potency,3D7,inactive
same,Potency,7G8,8.91 µM (active)
same,Potency,ATS189,inactive
same,Potency,C2A,inactive
same,Potency,CP185,inactive
same,Potency,CP191,inactive
same,Potency,CP192,inactive
same,Potency,CP201,inactive
same,Potency,CP211,inactive
same,Potency,CP215,inactive
same,Potency,CP217,inactive
same,Potency,CP237,inactive
same,Potency,CP238,inactive
same,Potency,CP247,inactive
c1cnc(N2CCN(Cc3ccc4c(c3)OCO4)CC2)nc1,"activity, negative = inhibition",[1]; [2],13.8%
same,"activity, negative = inhibition",[1]; [3],17.3%
same,Potency,3D7,inactive
same,Potency,7G8,inactive
same,Potency,AA1029,inactive
same,Potency,AS120,inactive
same,Potency,ATS189,inactive
same,Potency,ATS95,inactive
same,Potency,C2A,inactive
same,Potency,CP185,inactive
same,Potency,CP191,inactive
same,Potency,CP192,inactive
same,Potency,CP194,inactive
same,Potency,CP201,inactive
same,Potency,CP211,inactive
same,Potency,CP215,inactive
same,Potency,CP217,inactive
same,Potency,CP237,inactive
same,Potency,CP238,inactive
same,Potency,CP247,inactive
CN(C)CCCN1c2ccccc2Sc2ccccc21,"activity, negative = inhibition","[1]; at 12.8 µM (top of the series), parasite line A",8.14%
same,"activity, negative = inhibition","[1]; at 12.8 µM (top of the series), parasite line B",20.7%
same,Potency,3D7,inactive
same,Potency,7G8,3.16 µM (active)
same,Potency,AA1029,3.16 µM (active)
same,Potency,CP191,inactive
same,Potency,CP192,inactive
same,Potency,CP203,4.05 µM (active)
CN(C)C(=O)Oc1cccc([N+](C)(C)C)c1,"activity, negative = inhibition",[1]; [2],4.77%
same,"activity, negative = inhibition",[1]; [3],-6.35%
same,Potency,3D7,inactive
same,Potency,7G8,inactive
same,Potency,AA1029,inactive
same,Potency,AS120,inactive
same,Potency,ATS189,inactive
same,Potency,ATS95,inactive
same,Potency,C2A,inactive
same,Potency,CP185,inactive
same,Potency,CP191,inactive
same,Potency,CP192,inactive
same,Potency,CP194,inactive
same,Potency,CP201,inactive
same,Potency,CP211,inactive
same,Potency,CP217,inactive
same,Potency,CP237,inactive
same,Potency,CP238,inactive
same,Potency,CP247,inactive
CCc1cccc(N(C)C(N)=Nc2cccc3ccccc23)c1,"activity, negative = inhibition",[1]; [2],-26.1%
same,"activity, negative = inhibition",[1]; [3],-10.7%
same,Potency,3D7,inactive
same,Potency,7G8,3.98 µM (active)
same,Potency,AA1029,3.55 µM (active)
same,Potency,C2A,inactive
same,Potency,CP192,inactive
Nc1nc(N)c2nc(-c3ccccc3)c(N)nc2n1,"activity, negative = inhibition",[1]; [3],5.12%
same,Potency,[1]; parasite line A,2 µM (active)
same,Potency,3D7,7.08 µM (active)
same,Potency,AA1029,inactive
same,Potency,AS120,inactive
same,Potency,ATS189,inactive
same,Potency,ATS95,inactive
same,Potency,C2A,inactive
same,Potency,CP185,inactive
same,Potency,CP191,inactive
same,Potency,CP192,inactive
same,Potency,CP194,inactive
same,Potency,CP201,inactive
same,Potency,CP203,inactive
same,Potency,CP211,inactive
same,Potency,CP215,inactive
same,Potency,CP217,inactive
same,Potency,CP237,inactive
same,Potency,CP238,inactive
same,Potency,CP247,inactive
CC(N=C(NC#N)Nc1ccncc1)C(C)(C)C (stereo not drawn),"activity, negative = inhibition",[1]; [2],-3.66%
same,"activity, negative = inhibition",[1]; [3],-7.16%
same,Potency,3D7,inactive
same,Potency,7G8,inactive
same,Potency,AA1029,inactive
same,Potency,AS120,inactive
same,Potency,ATS189,inactive
same,Potency,ATS95,inactive
same,Potency,C2A,inactive
same,Potency,CP185,inactive
same,Potency,CP191,inactive
same,Potency,CP192,inactive
same,Potency,CP194,inactive
same,Potency,CP201,inactive
same,Potency,CP211,inactive
same,Potency,CP215,inactive
same,Potency,CP217,inactive
same,Potency,CP237,inactive
same,Potency,CP238,inactive
same,Potency,CP247,inactive
O=C(CCNNC(=O)c1ccncc1)NCc1ccccc1,"activity, negative = inhibition",[1]; [2],13.9%
same,"activity, negative = inhibition",[1]; [3],17%
same,Potency,3D7,inactive
same,Potency,7G8,inactive
same,Potency,AA1029,inactive
same,Potency,AS120,inactive
same,Potency,ATS189,inactive
same,Potency,ATS95,inactive
same,Potency,C2A,inactive
same,Potency,CP185,inactive
same,Potency,CP191,inactive
same,Potency,CP192,inactive
same,Potency,CP194,inactive
same,Potency,CP201,inactive
same,Potency,CP211,inactive
same,Potency,CP215,inactive
same,Potency,CP217,inactive
same,Potency,CP237,inactive
same,Potency,CP238,inactive
same,Potency,CP247,inactive
